# Pf growth 96h = Primary qHTS for delayed death inhibitors of the malarial parasite plastid, 96 hour incubation. P. falciparum luciferase reporter growth, 96 h. Potency, µM (highest dose often 28.7 µM), without a hit: at the top dose activity change, negative = inhibition, actives largely listed as inhibitors. actives 6.9% (n = 320,000); also: potency is read from the fitted curve at half-maximal effect; % is scaled to controls: 0 for no effect and ±100 for the full control effect
#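 Erythrocytes infected with luciferase-expressing P. falciparum were dispensed at 2% hematocrit and 0.05% parasitemia (final), then incubated with compounds 96 hours at 37 C in 5% CO2. Luminescence after detection reagent addition reported growth.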
# SARS PLP yeast = qHTS of Yeast-based Assay for SARS-CoV PLP | actives 0.19% (n = 330,000) | Potency, µM (doses to about 32.9 µM), for inactives: at the top dose activity, positive = growth rescue, most hits filed as activators | S. cerevisiae expressing SARS-CoV PLpro, growth rescue; calls by dose curve; also: potency is read from the fitted curve at half-maximal effect; 0% is about no effect; nearly all actives have a fitted effect of over 55% in size
# Pf growth 48h = Primary qHTS for delayed death inhibitors of the malarial parasite plastid, 48 hour incubation; P. falciparum luciferase growth in erythrocytes, 48 h; AID 504832, 2011; actives 5.9% (n = 310,000); Potency, µM (doses to about 28.7 µM), inactives show at the top dose activity change, negative = inhibition, usual class: inhibitors; also: potency is read from the fitted curve at half-maximal effect; % is scaled to controls: 0 for no effect and ±100 for the full control effect
#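 First compound was added to culture medium, then infected red cells at 0.1% parasitemia and 2% hematocrit (final). After incubation at 37 C under 5% CO2, luciferase detection reagent was dispensed and light output recorded.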
# AMA1-RON2 inh = qHTS for Inhibitors of AMA1-RON; Towards Development of Antimalarial Drug Lead: Primary Screen; AlphaScreen AMA1-biotinylated RON2 peptide binding; Potency, µM (highest dose often 58.2 µM), for inactives: top-dose activity change, negative = inhibition, usual class: inhibitors; actives 0.2% (n = 360,000); AID 720542, 2013;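 also: potency is read from the fitted curve at half-maximal effect; 0% = vehicle wells and -100% = peptide control; nearly all actives have a fitted effect of over 45% in size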
#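 AMA1 (3D7) with his tag at 25 nM final met compounds first, then biotinylated RON2 peptide at 25 nM; detection used donor plus acceptor beads, 10 µg/mL apiece, read by AlphaScreen after 30 min at room temperature.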
# CHX counter = Cycloheximide Counterscreen for Small Molecule Inhibitors of Shiga Toxin; cell reporter, cycloheximide protein synthesis inhibition counterscreen; max response, %; actives 12% (n = 300,000); AID 2314, 2010; in the data active = max response mostly above about 13%, no sharp cut-off; inactive = mostly below about 14%; also: read at 38.3 µM for the half of the compounds with a filed dose; 0% is about no effect
# Shiga toxin inh = A qHTS for Small Molecule Inhibitors of Shiga Toxin; inhibition, % at 38.7 µM; Vero cells, Shiga toxin protein synthesis inhibition reporter; AID 2315, 2010; actives 9.2% (n = 290,000); in the data active = inhibition mostly above about 28%, no sharp cut-off; inactive = mostly below about 43%; also: 0% is about no effect
# * hit, by the source's call; i = inactive; u = inconclusive; x = not tested or not shown. An excerpt weighted towards active compounds, which were near 19% of everything screened. Unless noted, calls follow the shape of the dose curve; as a rule, active = well fitted curve in the direction sought with a large enough effect; inconclusive = small, poorly fitted or top-dose-only effect, or another doubt; inactive = no such curve, though single readings can be large; an effect the other way counts as inactive or inconclusive.
SMILES,Pf growth 96h,SARS PLP yeast,Pf growth 48h,AMA1-RON2 inh,CHX counter,Shiga toxin inh
CCOC(=O)c1cnc2c(C#N)cnn2c1N,-11.1%,-0.1%,25.4%,31.0%,-1.3,2.4
CC(C)(C)NC(=O)C(c1ccco1)N(Cc1ccc2c(c1)OCO2)C(=O)c1snc(C(N)=O)c1N (stereo not drawn),9.28µM*,0.7%,-20.6%,-7.9%,-4.6,-2.6
CCCCS/C(N)=N/N=C/c1ccccc1O,316.6%,-7.3%,x,71.7%,32.5*,53.9
CCOC(=O)C1Oc2ccccc2C(c2ccc(C)cc2)=C1C(=O)OC (stereo not drawn),x,-20.5%,x,-5.2%,18.9*,i
Cc1ccc(C(=O)NCC(=O)NCC(=O)OCC(=O)c2ccc(F)cc2)cc1,-26.0%,-3.6%,-2.9%,-10.4%,-3.3,-9.2
Cc1ccccc1-n1c(SCC(=O)NC2CC2)nc2ccccc2c1=O,x,x,x,-8.5%,x,x
CCN=C1SC(C(=O)NCCc2ccccc2)CC(=O)N1CC (stereo not drawn),2.2%,-22.1%,-11.5%,1.2%,3.9,2.3
CCC(O)CNc1nc(-n2nc(C)cc2C)nc2sc3c(c12)CCCC3 (stereo not drawn),x,0.9%,x,x,-1.2,-17.8
S=C(Nc1cccc2ccccc12)NC1CCCCC1,u,-0.7%,-2.4%,29.6%,40.3*,50.8*
CS(=O)(=O)N1CCN(c2ccccc2NC(=O)c2ccco2)CC1,81.9%,-4.6%,27.4%,11.7%,-3.6,5.2
COc1ccc(NC(=O)c2ccc3c(=O)n4c(nc3c2)CCCCC4)cc1,4.5%,-8.4%,-0.4%,-0.9%,21.3*,29.0
COC(=O)C(C)N(C(=O)c1cccc2ccccc12)c1c(C)cccc1C (stereo not drawn),x,-10.6%,14.7µM*,-19.3%,-3.4,-12.2
CC(C)CN1CCN(Cc2cccn2-c2ccccn2)CC1CCO (stereo not drawn),8.28µM*,0.9%,55.3%,-3.1%,0.6,17.6
CC(=O)c1ccc(-n2c(CCC(=O)O)ccc2-c2ccc(C)cc2)cc1,-22.6%,1.2%,4.4%,-8.6%,-2.9,-5.5
CC1CCCCN1CCCNC(=O)c1ccc(N2CCCC2=O)cc1 (stereo not drawn),58.4%,0.5%,10.9%,8.3%,-3.5,-5.0
S=c1[nH]nc(C2CCCCC2)n1/N=C/c1ccccc1Br,38.8%,-5.8%,34.4%,73.0%,1.3,30.1
CCn1ncc(Br)c1C(=O)Nc1cc(C(=O)OC)ccc1C(=O)OC,u,0.2%,35.0%,-2.7%,14.6*,37.4*
O=C(Oc1ccc2c(c1)OCC2=O)c1ccc(Cl)cc1,41.8%,-0.6%,u,2.8%,22.0,50.0*
COc1ccc(CC2=CC(=O)c3ccccc3C2=O)cc1,6.4%,-23.1%,u,u,55.8*,123.3*
CSc1nc(N)nc2c1ncn2CC(=O)N[C@H](C)c1cccc2ccccc12,x,2.3%,x,-14.2%,x,x
O=C(Nc1nnc(CCN2CCCCC2)s1)C1CCCCC1,13.1µM*,-2.5%,6.7%,-0.2%,-2.8,-1.6
CC(C)CN1CCN(CC#Cc2ccccc2)CC1CCO (stereo not drawn),11.7µM*,0.8%,27.5%,-1.5%,6.2,21.8
O=C(CCc1ccccc1)Nc1ccccc1,u,-0.4%,25.3%,-4.5%,-1.8,26.6
CCOC(=O)CSc1nc2ccc(NC(C)=O)cc2s1,x,-1.8%,7.7%,-8.2%,-5.1,-13.0
CN(C)c1oc(/C=C/c2cccs2)nc1S(=O)(=O)c1ccccc1,u,-0.3%,u,-10.7%,1.3,-2.5
SMILES,Pf growth 96h,SARS PLP yeast,Pf growth 48h,AMA1-RON2 inh,CHX counter,Shiga toxin inh
CCCCSc1nnc2c(n1)[nH]c1ccccc12,5.0%,-2.3%,-24.4%,-13.9%,46.1*,127.8*
CCN(CC)CCNC(=O)c1cn(CC)c2cc(N3CCN(C)CC3)c(F)cc2c1=O,-21.7%,0.7%,u,13.0%,2.2,-4.6
Cc1cc(C)n(-c2nc(SCCN(C)C)c3c4c(sc3n2)CCCC4)n1,11.7µM*,-11.4%,u,19.7%,-1.9,25.0
COc1ccc(S(=O)(=O)N2CCCCC2)cc1NC(=O)c1ccc2ccccc2n1,-1.0%,-0.7%,-0.1%,3.0%,13.6,-6.6
O=C(CSC1CCCCC1)Nc1ccccc1Br,21.9%,8.8%,22.2%,7.9%,12.6*,90.1*
COc1ccccc1C(=O)C1CCCN(C(=O)c2ccc(C(C)=O)s2)C1 (stereo not drawn),u,0.3%,-19.3%,-4.0%,13.2,-1.8
N#C/C(=N\Nc1ccccc1)C(N)=S,0.0%,-4.0%,u,45.7%,8.2,25.2
Cn1c(S(=O)(=O)c2ccc([N+](=O)[O-])cc2)nc(Br)c1Br,9.28µM*,-0.2%,u,-7.4%,3.2,6.7
c1ccc(-c2nnc3sc(CN4CCc5ccccc54)cn23)cc1,u,-61.9%,10.4µM*,u,24.2,46.3*
CCCN1CCc2c(sc(NC(=O)CCS(=O)(=O)c3ccccc3)c2C(=O)OC)C1,13.1µM*,-5.0%,u,8.4%,7.4,-7.9
CCOc1ccccc1CN1CCC(CO)(CCOc2ccccc2)CC1,3.3%,0.0%,u,-3.7%,-2.2,-7.7
CNC(=O)C(N)CSC(C)C1=C(C)c2cc3[n-]c(cc4nc(cc5[n-]c(cc1n2)c(C)c5CCC(=O)O)C(CCC(=O)O)=C4C)c(C)c3C(C)SCC(N)C(=O)NC.[Fe+2] (stereo not drawn),u,x,-41.3%,x,x,x
Clc1ccc(C2=CSC3=NCCN23)c(Cl)c1,x,x,x,7.3%,x,x
NC(=O)c1nsc(C(=O)N(CCc2ccccc2)C(C(=O)NC2CCCC2)c2ccco2)c1N (stereo not drawn),10.4µM*,u,u,-2.6%,1.2,-6.3
CCOc1ccccc1NC(=O)c1nc(-c2ccccc2)oc1C,u,-1.4%,-17.7%,-6.8%,6.0,20.6
Cc1c(OCc2ccccc2)c(=O)ccn1Cc1ccccc1,u,-0.4%,u,-20.2%,11.1*,31.8
O=C(Nc1ccc2nc3n(c(=O)c2c1)CCCC3)c1ccccc1F,u,-1.7%,-10.1%,104.8%,31.3*,69.6*
Cc1c(C(=O)N2CCc3ccccc3C2)oc2ccc(S(=O)(=O)N3CCCCCC3)cc12,u,6.9%,u,-26.2%,-4.6,1.7
C/C(=N\OCC(=O)OCC(=O)NC(=O)c1ccccc1)c1ccc2c(c1)OCO2,11.6%,-0.2%,1.2%,-2.0%,x,x
CN1CCN(C(=O)c2ccc(-c3cnc4cccnn34)cc2)CC1,x,x,x,22.2%,x,x
COc1cc(CO)ccc1OCC(=O)Nc1ccc(Br)cc1,u,-2.3%,22.0%,0.5%,20.6*,96.4*
Cc1c(C(=O)O)oc2ccc(S(=O)(=O)NCc3ccc4c(c3)OCO4)cc12,5.86µM*,-1.0%,0.3%,5.4%,-1.9,-6.0
CSc1ccc(-c2nnn(CC(=O)NCc3ccccc3)n2)cc1,x,-4.1%,19.5%,-0.1%,11.0*,10.6
CC(NC(=O)C1CCCN1C(=O)OC(C)(C)C)C(=O)OCc1ccccc1 (stereo not drawn),x,x,x,-2.0%,x,x
O=C(CCS(=O)(=O)c1cccc2nsnc12)NC1CCCCC1,92.7%,-4.9%,33.4%,-0.7%,-4.1,9.5
